# Test results reported in PubChem BioAssay AID588856 (National Center for Advancing Translational Sciences (NCATS), 2011).
# “And” between values parts separate entries of the source, which are not always exact repeats. Equal values may be shown once. Among all 410,000 compounds or so, about 3,100 (0.76%) were called active. The call rests on the fitted dose curve; in most records, active means well fitted cell-killing curve with a large enough effect; inactive means no such curve, though single readings can be large or run the other way. This excerpt belongs to a sample that is enriched for actives. More than one record can exist for a structure, and the calls need not agree.
# Experiment: qHTS for Inhibitors of TGF-b: Cytotox Counterscreen
# Details: HepG2 CAGA-GFP viability, ATP luminescence, 18 h; series mostly up to 46.1 µM; activity change, negative = cytotoxicity: at the top concentration
# Procedure, shortened: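 HepG2 CAGA-GFP cells (1000/well, DMEM with 1% FBS) received compound, then TGF-beta at 500 pg/mL final, and were incubated 18 hours at 37 degrees C. Viability was read by CellTiter-Glo luminescence. Media-only wells were set as complete cell-killing and DMSO as no toxicity.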
# Potency means the concentration at half of the fitted maximal effect.
Compound,Potency,"activity change, negative = cytotoxicity"
CCOC(=O)c1c(NC(=O)C2CCN(S(=O)(=O)c3ccc(Cl)cc3)CC2)sc2c1CCCC2,–,7.04% (inactive)
CC(C)Cn1c(C2CC(=O)N(c3ccccc3Cl)C2)nc2ccccc21 (configuration not stated),–,-4.94% (inactive)
CCC1CCCCN1CCCNC(=O)c1cc2c(Cl)nc3ccccc3c2s1 (configuration not stated),inactive and 12.6 µM (active),–
Cc1ccc(NS(=O)(=O)c2ccc(F)cc2)nc1,–,-17% (inactive)
OC(c1ccc(Cl)cc1)c1ncc(-c2ccc(Cl)cc2)[nH]1 (configuration not stated),11.2 µM (active),–
CCc1cccc(NC(=O)c2cc(-c3ccccc3)n[nH]2)c1,–,-12.5% (inactive)
CN(NC(=O)c1ccccc1F)c1nc(C(F)(F)F)nc2ccccc12,–,-1.05% (inactive)
CCOc1ccc(Nc2c(S(=O)(=O)c3ccccc3)cnc3ccccc23)cc1,–,-11.6% (inactive)
COc1ccc(-c2nc3cnccn3c2NC2CCCCC2)cc1-c1cccc(Cl)c1,12.6 µM (active),–
CC(Nc1nc(C(F)(F)F)nc2ccccc12)c1cccs1 (configuration not stated),22.4 µM (active),–
COc1ccc(/C=C/c2ccnc3ccccc23)cc1OC,–,-19.3% (inactive)
COc1ccc(-n2c(=O)c3c(c4cc(OC)ccc4n3C)n(Cc3cccc(C)c3)c2=O)cc1,–,-0.731% (inactive)
O=C(O)c1ccc(Cn2c(SCc3ccc(F)cc3)nc3ccncc32)cc1,–,-0.167% (inactive)
Cc1ccc(CN2CCC(CNC(=O)c3cnn(-c4ccc(C)cc4)c3C3CCN(C(=O)OC(C)(C)C)CC3)CC2)cc1,–,-71.7% (inactive)
O=C(CSc1ccccc1)Nc1cc(Cl)ccc1Oc1ccccc1,–,-3.19% (inactive)
O=C(Nc1ccccc1C(F)(F)F)c1nc(S(=O)(=O)Cc2ccccc2F)ncc1Cl,–,-106% (inactive)
O=S(=O)(c1ccc(Br)cc1)N1CCC(c2nc3ccccc3[nH]2)CC1,–,-33% (inactive)
COc1ccccc1CNS(=O)(=O)c1cc(Br)cc2c1N(C(C)=O)C(C)C2 (configuration not stated),–,-4.39% (inactive)
COCC(C)NC(=O)COc1nncc2ccccc12 (configuration not stated),–,-14.5% (inactive)
CCS(=O)(=O)c1ncc(N(Cc2ccc(F)cc2)Cc2ccco2)c(C(=O)Nc2cc(C)ccc2C)n1,–,-1.85% (inactive)
COc1ccc(Cc2nc3ccc(C(=O)NCc4ccc(OC)cc4OC)cc3o2)cc1,–,-13.9% (inactive)
Oc1c(C(c2ccc(F)cc2)N2CCN(Cc3ccccc3)CC2)sc2nc(-c3ccco3)nn12 (configuration not stated),–,-58.8% (inactive)
COC(=O)c1ccc(OCC(O)CN(CCO)CC(O)Cn2ccc3ccccc32)cc1 (configuration not stated),–,-3.35% (inactive)
CCOc1ccc(-c2n[nH]c3c2C(c2ccccc2OC)N(c2ccc(Br)cc2)C3=O)cc1 (configuration not stated),–,-17.9% (inactive)

Compound,Potency,"activity change, negative = cytotoxicity"
Cc1ccc(C=O)cc1Cl,–,3.42% (inactive)
OCc1cnc(SCc2ccc(F)cc2)n1Cc1ccc(F)cc1,–,-24.2% (inactive)
COc1cccc(CNn2cn[nH]c2=S)c1OCc1ccccc1,–,2.29% (inactive)
CCc1ccc(OCC(O)CN2CCN(CCO)CC2)cc1 (configuration not stated),–,-4.49% (inactive)
O=C(/C=C/c1cn(CC(O)CN2CCc3ccccc32)c2ccccc12)c1ccc(Br)cc1 (configuration not stated),–,-36.7% (inactive)
COc1ccc(C(=O)COC(=O)C(O)c2ccccc2)c(OC)c1 (configuration not stated),–,-6.27% (inactive)
CC(C)(C)c1ccc(C(=O)C[n+]2cccc3cc(Cl)ccc32)cc1,–,-92% (inactive)
O=C(c1c(Cl)cccc1Cl)N1CCN(c2cccc3[nH]ccc23)CC1,0.447 µM (active),–
CCOC(=O)c1c(C)[nH]c2c1-c1ccccc1C(=O)C2=O,1.26 µM (active),–
Cc1cccc(-n2ncc(Cl)c(Cl)c2=O)c1,11.2 µM (active),–
O=C(CSc1nccn1Cc1ccc(F)cc1)NCc1ccccc1,–,2.14% (inactive)
CCCOc1cccc(C(=O)Nc2cccc(NC(=O)c3ccc(C(C)(C)C)cc3)c2)c1,–,3.52% (inactive)
COC(=O)c1ccc(Cn2c(SCC(=O)N(C)c3ccccc3)nc3ccccc32)cc1,–,-22% (inactive)
COc1ccc(CC(=O)Nc2ccc(-c3nc4ccccc4s3)c(C)c2)cc1,–,-2.33% (inactive)
COc1ccc(CN(C(=O)CSc2nnc(-c3ccc(OC)c(OC)c3)o2)c2ccc(F)cc2)cc1,–,-10% (inactive)
Cc1cccc(CSc2nc3ccncc3n2Cc2ccc(C(=O)O)cc2)c1,–,11% (inactive)
COc1ccc(-n2nnc(-c3nsc(NC(=O)c4ccc(C)c(C)c4)n3)c2C)cc1Cl,–,-3.8% (inactive)
Cc1nc2c(OCc3ccc(Cl)cc3)cccn2c1N(C)Cc1cccs1,–,-61.6% (inactive)
CCn1cc(C(=O)NCCc2ccccc2)c(=O)c2cc(S(=O)(=O)N3CCCCCC3)ccc21,–,-21.5% (inactive)
CCOC(=O)c1scc(-c2ccccc2)c1S(=O)(=O)Nc1ccccc1F,–,-27.7% (inactive)
O=C(C[C@H]1C/C=C\C[C@@H](NC(=O)OCC2c3ccccc3-c3ccccc32)C(=O)O[C@@H](c2ccccc2)CNC1=O)N[C@H](CO)Cc1ccccc1,12.6 µM (active),–
O=C(Nc1ccc(Br)cn1)c1ccc([N+](=O)[O-])o1,17.8 µM (active),–
COc1ccc(CCNC(=O)c2cc(=O)c3c(C)cc(C)cc3o2)cc1OC,–,7.77% (inactive)
